Glioma ERSR ind: ER stress response induction in glioma. hit rate 0.02% among 420,000. Potency, µM, hits mostly activators. AID 602332. U87-MG GRP78 promoter luciferase reporter, 16 h; also: series mostly up to about 76 µM; nearly all actives have a fitted effect of over 35% in size
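Stably transfected U87-MG human glioma cells carrying a GRP78-based luminescent sensor were seeded at 1000 cells/well, pin-dosed with compounds and incubated 16 h. Luciferase reagent was then added, and end-point luminescence was read after 10 min at room temperature.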
G9a block: blocks human histone lysine methyltransferase G9a; Q96KQ7; G9a H3K9 monomethylation, AlphaScreen, 2 h; Potency, µM (doses to about 102 µM), usual class: inhibitors; hit rate 8.8% among 350,000; also: nearly all actives have a fitted effect of over 75% in size
Target sequence (Q96KQ7 913-1193 limits assumed): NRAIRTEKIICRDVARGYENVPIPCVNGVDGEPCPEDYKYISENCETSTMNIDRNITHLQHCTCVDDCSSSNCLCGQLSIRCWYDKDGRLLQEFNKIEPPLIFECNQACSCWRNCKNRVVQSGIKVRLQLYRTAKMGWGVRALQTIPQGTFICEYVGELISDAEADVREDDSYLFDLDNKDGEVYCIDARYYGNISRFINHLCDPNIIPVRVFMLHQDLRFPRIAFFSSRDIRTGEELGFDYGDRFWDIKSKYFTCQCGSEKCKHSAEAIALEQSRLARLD
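AlphaScreen read-out: biotin-H3K9 peptide (500 nM) methylation by 20 nM enzyme with 20 uM SAM, 2 h at room temperature after 15 min compound preincubation; anti-monomethyl H3K9 antibody plus donor/acceptor beads, 10 min dark.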
ALOX12 inh: blocks human arachidonate 12S-lipoxygenase; AID 1671190; purified 12hLO, xylenol orange hydroperoxide absorbance; Potency, µM (titrated, usually from 108 µM), most hits filed as inhibitors; P18054; hit rate 1.1% among 580,000
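Purified human 12hLO at 150 nM in 25 mM Hepes, 0.01% Triton X-100, pH 7.0, preincubated 15 min at room temperature with compound. Reaction started with 40 uM arachidonic acid, 30 min at room temperature. Hydroperoxide measured by Fe-xylenol orange, 573/405 nm absorbance ratio.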
VDR inh: vitamin D3 receptor (human) inhibition; P11473; Potency, µM, hits mostly inhibitors; hit rate 0.93% among 400,000; AID 504847; VDR-SRC2-3 peptide fluorescence polarization, 2 h
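VDR–SRC2-3 interaction, FP format. Cmpds 23 nl via pintool, brief spin, 2 h ambient incubation.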
Sfp PPTase inh: inhibitors of Bacillus subtilis Sfp phosphopantetheinyl transferase; Q9F4F7; Potency, µM, hits mostly inhibitors; Biochemical Sfp PPTase activity, qHTS; hit rate 3.5% among 310,000;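 also: the enzyme is Sfp with the accession as filed and its product quenches rhodamine fluorescence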
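Sfp 15 nM + cpd, 15 min RT; start w/ rhodamine-CoA 5 uM, BHQ-2-YbbR 12.5 uM (final); 50 mM Hepes pH 7.6, 10 mM MgCl2, 0.01% NP-40, 0.01% BSA; read 525/598 nm at 0 and 30 min.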
Each line names hits and unclear results; the compound was inactive in the other large screens. This is one part of a sample in which hits are shown more often than they occur. Calls follow the shape of the dose curve; as a rule, active = well fitted curve in the direction sought with a large enough effect; inconclusive = small, poorly fitted or top-dose-only effect, or another doubt; inactive = no such curve, though single readings can be large; an effect the other way counts as inactive or inconclusive.

CCCC(c1nnnn1CCOC)N1CCN(c2cccc(OC)c2)CC1 (stereo unspecified)	G9a block 45µM
Oc1ccc(C(=S)N2CCCC2)cc1	ALOX12 inh inconclusive, VDR inh inconclusive, Sfp PPTase inh 20µM (no result: G9a block)
CC(C)c1ccc(NC2CCCN(C(=O)c3cscn3)C2)cc1 (stereo unspecified)	none
CCCCCCCCCCCC(=O)OCC	none (no result: Glioma ERSR ind, G9a block, VDR inh, Sfp PPTase inh)
CC(C)[C@H](N)c1nnc2n1N=C(c1ccc(Cl)cc1)CS2	G9a block inconclusive
CC(=O)Nc1ccc(NC(=O)C(C)OC(=O)C2(c3ccc(Cl)cc3)CCCC2)cc1 (stereo unspecified)	G9a block 50µM
Nc1[nH]c(=S)[nH]c(=O)c1-c1ccccc1	G9a block inconclusive, ALOX12 inh 7.08µM
CC(=O)Nc1nnc(C)s1	none
Cc1ccc(Cc2c(-c3ccco3)nc3c(C)cc(Br)cn23)cc1	ALOX12 inh 14µM (no result: G9a block, VDR inh, Sfp PPTase inh)
Fc1ccc(Sc2ccncc2)cc1	none (no result: Glioma ERSR ind, G9a block, VDR inh, Sfp PPTase inh)
CCOC(=O)C1=C(C)N(c2ccccc2)C(=O)/C1=C\c1cccs1	G9a block inconclusive
CCOC(=O)C1(C)NC(c2ccc(OC)c(OC)c2)C2C(=O)N(c3cccc(C(C)=O)c3)C(=O)C21 (stereo unspecified)	none (no result: G9a block, VDR inh, Sfp PPTase inh)
C=CCn1c(SCCCc2ccccc2)nc2c1c(=O)[nH]c(=O)n2C	G9a block 44.7µM, VDR inh inconclusive
S=C1NC2(CCCC2)Nc2ccccc21	G9a block 11µM, ALOX12 inh inconclusive
COc1ccc(-c2cnc(C)o2)cc1S(=O)(=O)Nc1ccc(C)c(N(C)C)c1	G9a block inconclusive (no result: Sfp PPTase inh)
CCOC(=O)c1cc2nc(-c3ccccc3)cc(C)n2n1	G9a block 45µM
Cc1cc(-n2c(C)cc(C(=O)CSc3nncn3C)c2C)no1	none (no result: G9a block, Sfp PPTase inh)
CC(c1nnc(-c2cccs2)o1)N(C)Cc1ccc(Br)cc1 (stereo unspecified)	none (no result: Glioma ERSR ind, G9a block, VDR inh, Sfp PPTase inh)
COc1ccc(-n2c(CCc3ccccc3)nnc2SCC(=O)c2ccccc2)cc1	G9a block 8.9µM, Sfp PPTase inh inconclusive
Cc1ccc(N2C(SCC(=O)O)=NC(=Nc3cccc(C)c3)C23CCCC3)cc1	Sfp PPTase inh inconclusive
COc1ccc(/C=C/C(=O)NCC(F)(F)F)cc1	none (no result: Glioma ERSR ind, G9a block, VDR inh, Sfp PPTase inh)
CCn1c(N)c(C(=O)NCc2ccc3c(c2)OCO3)sc1=S	G9a block inconclusive, Sfp PPTase inh 45µM (no result: ALOX12 inh)
CC1(C)CC(=O)C2=C(C1)N(c1cccc(O)c1)C1=C(C2)C(=O)CC(C)(C)C1	G9a block 2.2µM, Sfp PPTase inh 10µM
COc1ccc(-c2[nH]c(-c3cccc(OC)c3)nc2SCC(=O)NCc2ccco2)cc1	G9a block 18µM
NC(=O)c1oc2ccccc2c1NC(=O)C1CC(=O)N(c2ccccc2)C1 (stereo unspecified)	G9a block 44.7µM (no result: Sfp PPTase inh)
CCC(=O)NC(=S)NNC(=O)c1ccccc1[N+](=O)[O-]	G9a block 3.16µM, Sfp PPTase inh 10µM
Cc1ccc(Nc2ccc(C)cc2)cc1	none (no result: Glioma ERSR ind, G9a block, VDR inh, Sfp PPTase inh)
C=CCNc1nc(NCc2ccc(NC(C)=O)cc2)c2sc(-c3ccccc3)cc2n1	ALOX12 inh inconclusive (no result: G9a block, VDR inh, Sfp PPTase inh)
COc1ccc(C(=O)CN2CCN(c3ccc(F)cc3)CC2)cc1	none (no result: G9a block)
COc1cc(OC)c2c(c1)C(=O)c1cc(OC)cc(OC)c1C2=O	none (no result: G9a block)
CNc1oc(-c2cccc(C)c2)nc1S(=O)(=O)c1ccccc1	none (no result: Glioma ERSR ind, G9a block, VDR inh, Sfp PPTase inh)
Nc1[nH]c(=S)[nH]c(=O)c1N	none (no result: G9a block, ALOX12 inh, VDR inh, Sfp PPTase inh)
CN(C)CC(O)COc1ccc(NC(=O)Nc2ccccc2F)cc1 (stereo unspecified)	none (no result: Glioma ERSR ind, G9a block, VDR inh, Sfp PPTase inh)
Cc1ccc2nc3ccc(N4CCCCCCC4)nn3c(=O)c2c1	none
Cc1cc(C)c(/C([O-])=C(/C(=S)Nc2ccc(SC(F)F)cc2)[n+]2ccccc2)cc1C	G9a block 35µM, ALOX12 inh inconclusive
CN1CCC(N(C)C(=O)Cc2ccccc2[N+](=O)[O-])CC1	none
CCN(CC)CCC(=O)N1c2ccccc2Sc2ccc(C(F)(F)F)cc21	ALOX12 inh inconclusive, VDR inh 28µM
O=S(=O)(N=C1C=CC(=NS(=O)(=O)c2ccccc2)c2ccccc21)c1ccccc1	ALOX12 inh inconclusive (no result: G9a block, VDR inh, Sfp PPTase inh)
COc1ccc(-c2ccnc(N[C@H]3CO[C@H]4[C@@H]3OC[C@@H]4NC(=O)Nc3cccc(C(F)(F)F)c3)n2)cc1	none (no result: Glioma ERSR ind, G9a block, VDR inh, Sfp PPTase inh)
O=C1NC(=S)SC1=C1CCCCCC1	G9a block inconclusive, ALOX12 inh inconclusive, VDR inh inconclusive, Sfp PPTase inh 35µM
Cc1ccc(S(=O)(=O)Nc2ccsc2C#N)cc1	G9a block 40µM
C#CCNC(=O)CN(Cc1cccs1)C1CC1	none (no result: Glioma ERSR ind, G9a block, VDR inh, Sfp PPTase inh)
COc1cc(/C=C/c2ccc3cccc(O)c3n2)cc(Cl)c1OC	Sfp PPTase inh 50.1µM
COc1ccc(Cl)cc1NC(=S)NCCSc1ccc(C)cc1	ALOX12 inh 45µM, Sfp PPTase inh inconclusive

Screening data as filed in PubChem BioAssay.
